PubChem BioAssay (EPA / NIEHS)
Records with an inconclusive call do not appear. Some compounds were tested as several samples or in several runs, with calls that do not always agree. Calls of active or inactive are those of the source. The calls were made as follows, unless noted: active = hit-call score of the fitted dose curve at least 0.9, where 1 is the maximum; inactive = score below 0.9.

Tests used:
[1] = ATG_NF_kB_CIS: Attagene CIS-FACTORIAL HepG2 Assay for human Nuclear Factor Kappa B (NF-kB) (AID 2282991); settings: HepG2 Attagene cis-factorial NF-kB reporter mRNA; actives raise or lower the signal
Method in brief: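 Endpoint from a 52-component multiplexed HepG2 reporter panel: cis-regulated transcription units transiently transfected, 24 h dosing, reporter mRNA quantified by RT-PCR and capillary electrophoresis, scored as increase or decrease against DMSO.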

[2] = ATG_NRF2_ARE_CIS: Attagene CIS-FACTORIAL HepG2 Assay for human Nuclear Factor Erythroid 2 Related Factor 2 (NFR2) response to Antioxidant Response Elements (ARE) (AID 2282992); settings: HepG2 Attagene ARE/NRF2 reporter, transcription factor activity; actives raise or lower the signal;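 as to AC50: reporter mRNA level measured by RT-PCR and capillary electrophoresis fluorescence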
Method in brief: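 HepG2 cells transiently transfected with multiplexed cis-regulated reporter transcription units measure endogenous transcription factor activity. Reporter mRNA at 24 h is quantified by RT-PCR, fluorescent labelling and capillary electrophoresis, with bidirectional fitting relative to DMSO.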

[3] = ATG_Oct_MLP_CIS: Attagene CIS-FACTORIAL HepG2 Assay for human Octamer-Binding Transcription Factor (Oct) (AID 2282993); settings: HepG2 Attagene cis-factorial Oct reporter, mRNA; actives raise or lower the signal
Method in brief: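 HepG2 cells transiently transfected with cis-element-driven reporter transcription units (endogenous TF activity); 24 h compound exposure. Reporter mRNA quantified by RT-PCR, 6-FAM labelling, HpaI digestion and capillary electrophoresis; bidirectional fit versus DMSO baseline.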

[4] = target: Cellular tumor antigen p53 (Homo sapiens) (UniProt P04637); assay: ATG_p53_CIS: Attagene CIS-FACTORIAL HepG2 Assay for human p53 Transcription Factor (AID 2282994); settings: HepG2 p53 cis-element reporter, Attagene mRNA; actives raise or lower the signal
Method in brief: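 HepG2 cells transiently transfected with multiplexed cis-regulated reporter transcription units read endogenous TF activity. After 24 h compound exposure, reporter mRNA was quantified by RT-PCR, fluorescent labelling, HpaI digestion and capillary electrophoresis; bidirectional fits versus DMSO baseline.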

[5] = target: human Peroxisome Proliferator-activated Receptor alpha (PPARa), PPARA (gene 5465) (UniProt Q07869); assay: ATG_PPARa_TRANS: Attagene TRANS-FACTORIAL HepG2 Assay for human Peroxisome Proliferator-activated Receptor alpha (PPARa) (AID 2283001; active = hit-call score of the fitted dose curve at least 0.9, where 1 is the maximum)
Method in brief: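 Read-out is fluorescence of reporter cDNA fragments resolved by capillary electrophoresis after RT-PCR. Human HepG2 liver cells carried transfected PPARa-Gal4 chimera and GAL4-UAS reporter units, treated 24 h; activity scored as increase over DMSO.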

[6] = target: human Retinoic Acid Receptor beta (RARb), RARB (gene 5915) (UniProt P10826); assay: ATG_RARb_TRANS: Attagene TRANS-FACTORIAL HepG2 Assay for human Retinoic Acid Receptor beta (AID 2283004; active = hit-call score of the fitted dose curve at least 0.9, where 1 is the maximum)
Method in brief: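 Induction of reporter mRNA from a chimeric RARb-Gal4 construct was measured by RT-PCR, FAM labelling, HpaI digestion and capillary electrophoresis. Measurements followed 24 h compound treatment of transiently transfected human HepG2 liver cells, with DMSO as baseline.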

[7] = target: Nuclear receptor subfamily 1 group I member 2 (Homo sapiens) (UniProt O75469); assay: ATG_PXR_TRANS: Attagene TRANS-FACTORIAL HepG2 Assay for human Pregnane X Receptor (PXR) (AID 2283008; active = hit-call score of the fitted dose curve at least 0.9, where 1 is the maximum)
Method in brief: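 HepG2 cells transiently transfected with multiple reporter units, here a PXR-GAL4 chimera driving a GAL4-UAS reporter; 24 h compound exposure. Reporter mRNA measured by RT-PCR, FAM labelling and capillary electrophoresis; gain of signal fitted against DMSO baseline.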

[8] = target: human RAR-related Orphan Receptor beta (RORb), RORB (gene 6096) (UniProt Q92753); assay: ATG_RORb_TRANS: Attagene TRANS-FACTORIAL HepG2 Assay for human RAR-related Orphan Receptor beta (RORb) (AID 2283010; active = hit-call score of the fitted dose curve at least 0.9, where 1 is the maximum)
Method in brief: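 HepG2 cells transiently transfected with GAL4-UAS reporter units expressing chimeric NR-Gal4 protein; reporter mRNA measured 24 h after dosing by RT-PCR, 6-FAM labelling and capillary electrophoresis. Gain-of-signal fitted relative to DMSO baseline.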

[9] = BSK_3C_uPAR: BioMAP Diversity Plus: 3C Assay for Urokinase-type plasminogen activator receptor (uPAR) Biomarker Activity (AID 2282998); settings: BioMAP 3C HUVEC, uPAR biomarker ELISA; actives raise or lower the signal
Method in brief: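 Primary human umbilical vein endothelial cells, 3C system; surface uPAR measured by ELISA 24 h after dosing. Cytotoxicity via SRB total protein in parallel cultures; bidirectional fit against DMSO.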

[10] = BSK_3C_VCAM1: BioMAP Diversity Plus: 3C Assay for Vascular cell adhesion molecule 1 (VCAM1) Biomarker Activity (AID 2282999); settings: BioMAP 3C HUVEC, VCAM1 ELISA, cytokine-stimulated; actives raise or lower the signal
Method in brief: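 Endothelial cells from human umbilical vein are treated with test chemical. At 24 h, VCAM-1 is measured by ELISA, and responses in either direction are fitted relative to DMSO.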

[11] = BSK_4H_Eotaxin3: BioMAP Diversity Plus: 4H Assay for Eotaxin 3 Biomarker Activity (AID 2283000); settings: primary human endothelial cells (HUVEC); actives raise or lower the signal
Method in brief: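 Human umbilical vein endothelial cells (BSK_4H system) dosed with test chemical; Eotaxin-3 (CCL26) measured by ELISA 24 h after dosing. Bidirectional curve fitting relative to DMSO negative control as baseline.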

[12] = target: human Peroxisome Proliferator-activated Receptor delta (PPARd), PPARD (gene 5467) (UniProt Q03181); assay: ATG_PPARd_TRANS: Attagene TRANS-FACTORIAL HepG2 Assay for human Peroxisome Proliferator-activated Receptor delta (PPARd) (AID 2283002; active = hit-call score of the fitted dose curve at least 0.9, where 1 is the maximum)
Method in brief: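 Read-out is induced reporter mRNA, quantified by RT-PCR with fluorescent labelling and capillary electrophoresis after 24 h dosing. Cells are HepG2 transiently carrying multiple GAL4-UAS reporter units driven by exogenous NR-GAL4 chimeras; DMSO serves as baseline.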

[13] = read-out: Intercellular Adhesion Molecule 1 (ICAM1), ICAM1 (gene 3383); assay: BSK_3C_ICAM1: BioMAP Diversity Plus: 3C Assay for Intercellular Adhesion Molecule 1 (ICAM1) Biomarker Activity (AID 2283003); settings: primary human endothelial cells (HUVEC); actives raise or lower the signal
Method in brief: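 HUVEC primary cells stimulated under 3C conditions; ICAM1 measured by ELISA 24 h after compound dosing. Curves fitted bidirectionally against the DMSO baseline. Overt cytotoxicity checked by SRB staining of parallel cultures.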

[14] = BSK_3C_Proliferation: Cell Proliferation Assessment in the BioMAP Diversity Plus: 3C Assay (AID 2283006); settings: primary human endothelial cells (HUVEC);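 as to AC50: potency may reflect either rise or fall in cell number versus DMSO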
Method in brief: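 Subconfluent HUVEC (3C system) cultured with chemical; relative cell number read at 48 h by sulforhodamine B total-protein staining (0.1% SRB after 10% TCA fixation, 560 nm). Bidirectional fit relative to DMSO.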

[15] = target: Peroxisome proliferator-activated receptor gamma (Homo sapiens) (UniProt P37231); assay: ATG_PPARg_TRANS: Attagene TRANS-FACTORIAL HepG2 Assay for human Peroxisome Proliferator-activated Receptor-gamma (PPARg) (AID 2283007; active = hit-call score of the fitted dose curve at least 0.9, where 1 is the maximum)
Method in brief: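 Endpoint reflects upward reporter mRNA change versus DMSO controls. Setup: transiently transfected HepG2, GAL4-UAS reporters driven by chimeric NR-Gal4, 24 h incubation, RT-PCR with capillary electrophoresis read-out.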

[16] = target: human Retinoic Acid Receptor gamma (RARg), RARG (gene 5916) (UniProt P13631); assay: ATG_RARg_TRANS: Attagene TRANS-FACTORIAL HepG2 Assay for human Retinoic Acid Receptor gamma (RARg) (AID 2283009; active = hit-call score of the fitted dose curve at least 0.9, where 1 is the maximum)
Method in brief: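 HepG2 transiently transfected with GAL4-UAS reporter units and chimeric NR-Gal4 constructs; 24 h compound exposure. Reporter mRNA quantified by RT-PCR, FAM labeling, HpaI digestion and capillary electrophoresis; gain-of-signal versus DMSO.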

[17] = target: human RAR-related Orphan Receptor gamma (RORg), RORC (gene 6097) (UniProt P51449); assay: ATG_RORg_TRANS: Attagene TRANS-FACTORIAL HepG2 Assay for human RAR-related Orphan Receptor gamma (RORg) (AID 2283011; active = hit-call score of the fitted dose curve at least 0.9, where 1 is the maximum)
Method in brief: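 Reporter transcripts from a transfected RORg-GAL4 chimera in HepG2 cells were quantified 24 h after dosing by RT-PCR, 6-FAM labelling, HpaI digestion and capillary electrophoresis; increases over DMSO baseline were fitted.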

[18] = BSK_3C_TissueFactor: BioMAP Diversity Plus: 3C Assay for Tissue Factor Biomarker Activity (AID 2282997); settings: BioMAP 3C HUVEC, tissue factor biomarker readout; actives raise or lower the signal
Method in brief: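 Dosing of human umbilical vein endothelial cells preceded a 24 h incubation. Tissue Factor was then read by ELISA, with increases and decreases both scored relative to DMSO controls.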

[19] = target: Retinoic acid receptor alpha (Homo sapiens) (UniProt P10276); assay: ATG_RARa_TRANS: Attagene TRANS-FACTORIAL HepG2 Assay for human Retinoic Acid Receptor alpha (RARa) (AID 2283005; active = hit-call score of the fitted dose curve at least 0.9, where 1 is the maximum)
Method in brief: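 Reporter transcripts, measured by RT-PCR with fluorescent labeling and capillary electrophoresis after 24 h dosing, reflect activity of an exogenous human RARa–GAL4 fusion in transiently transfected HepG2. Fitted for increase relative to DMSO.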

Measured: AC50

human Peroxisome Proliferator-activated Receptor delta (PPARd), PPARD (gene 5467), sequence (Q03181 whole entry, looked up, the tested form may be a part): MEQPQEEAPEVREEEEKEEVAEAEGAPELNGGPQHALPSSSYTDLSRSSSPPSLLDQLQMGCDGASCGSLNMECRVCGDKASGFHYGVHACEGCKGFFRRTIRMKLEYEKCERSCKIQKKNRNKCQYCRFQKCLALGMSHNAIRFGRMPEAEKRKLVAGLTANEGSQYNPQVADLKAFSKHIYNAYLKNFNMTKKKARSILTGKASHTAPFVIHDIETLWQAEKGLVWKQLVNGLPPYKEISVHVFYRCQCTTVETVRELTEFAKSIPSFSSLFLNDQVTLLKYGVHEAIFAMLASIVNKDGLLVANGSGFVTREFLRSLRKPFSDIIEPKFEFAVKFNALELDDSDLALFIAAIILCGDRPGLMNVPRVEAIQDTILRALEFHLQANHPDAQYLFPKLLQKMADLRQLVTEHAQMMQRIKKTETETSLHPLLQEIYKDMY
human Retinoic Acid Receptor beta (RARb), RARB (gene 5915), sequence (P10826 whole entry, looked up, the tested form may be a part): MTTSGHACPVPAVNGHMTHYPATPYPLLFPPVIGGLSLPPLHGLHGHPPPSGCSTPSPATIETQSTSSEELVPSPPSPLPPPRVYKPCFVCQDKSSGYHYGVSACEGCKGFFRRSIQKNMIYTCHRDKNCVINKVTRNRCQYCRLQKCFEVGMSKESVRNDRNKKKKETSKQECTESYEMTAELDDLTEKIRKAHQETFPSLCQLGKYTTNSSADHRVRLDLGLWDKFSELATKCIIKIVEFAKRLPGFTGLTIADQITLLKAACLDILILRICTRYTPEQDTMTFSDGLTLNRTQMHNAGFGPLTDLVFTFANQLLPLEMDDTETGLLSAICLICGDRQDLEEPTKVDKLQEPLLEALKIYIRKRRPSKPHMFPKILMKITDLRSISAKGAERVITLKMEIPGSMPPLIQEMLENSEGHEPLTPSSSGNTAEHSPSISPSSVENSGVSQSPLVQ
Peroxisome proliferator-activated receptor gamma (Homo sapiens), sequence (P37231 whole entry, looked up, the tested form may be a part): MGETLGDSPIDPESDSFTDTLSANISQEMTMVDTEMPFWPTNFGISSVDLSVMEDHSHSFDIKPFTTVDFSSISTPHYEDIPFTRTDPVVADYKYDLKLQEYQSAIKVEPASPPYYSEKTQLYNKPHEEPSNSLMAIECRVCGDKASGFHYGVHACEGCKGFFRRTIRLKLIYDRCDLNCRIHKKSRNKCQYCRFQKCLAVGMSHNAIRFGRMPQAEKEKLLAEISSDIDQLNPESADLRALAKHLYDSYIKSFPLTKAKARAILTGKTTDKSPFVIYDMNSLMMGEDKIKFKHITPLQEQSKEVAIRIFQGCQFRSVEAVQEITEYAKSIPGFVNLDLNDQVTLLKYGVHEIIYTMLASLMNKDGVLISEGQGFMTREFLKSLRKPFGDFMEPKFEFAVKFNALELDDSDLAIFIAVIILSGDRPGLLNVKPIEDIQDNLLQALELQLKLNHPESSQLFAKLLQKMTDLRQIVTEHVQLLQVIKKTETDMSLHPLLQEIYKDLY
Retinoic acid receptor alpha (Homo sapiens), sequence (P10276 whole entry, looked up, the tested form may be a part): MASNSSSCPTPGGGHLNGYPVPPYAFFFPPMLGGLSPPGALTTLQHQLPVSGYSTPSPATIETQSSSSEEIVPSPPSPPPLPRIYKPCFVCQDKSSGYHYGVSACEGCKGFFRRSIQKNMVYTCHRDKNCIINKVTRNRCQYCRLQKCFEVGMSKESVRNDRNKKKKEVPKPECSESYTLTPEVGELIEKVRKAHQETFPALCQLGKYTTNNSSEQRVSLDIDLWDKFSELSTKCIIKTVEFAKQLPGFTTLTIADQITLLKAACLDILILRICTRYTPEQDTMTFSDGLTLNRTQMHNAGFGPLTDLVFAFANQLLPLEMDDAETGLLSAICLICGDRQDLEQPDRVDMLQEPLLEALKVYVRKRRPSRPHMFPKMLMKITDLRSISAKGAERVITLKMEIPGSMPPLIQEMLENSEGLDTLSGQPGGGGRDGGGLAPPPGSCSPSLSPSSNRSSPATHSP
human Peroxisome Proliferator-activated Receptor alpha (PPARa), PPARA (gene 5465), sequence (Q07869 whole entry, looked up, the tested form may be a part): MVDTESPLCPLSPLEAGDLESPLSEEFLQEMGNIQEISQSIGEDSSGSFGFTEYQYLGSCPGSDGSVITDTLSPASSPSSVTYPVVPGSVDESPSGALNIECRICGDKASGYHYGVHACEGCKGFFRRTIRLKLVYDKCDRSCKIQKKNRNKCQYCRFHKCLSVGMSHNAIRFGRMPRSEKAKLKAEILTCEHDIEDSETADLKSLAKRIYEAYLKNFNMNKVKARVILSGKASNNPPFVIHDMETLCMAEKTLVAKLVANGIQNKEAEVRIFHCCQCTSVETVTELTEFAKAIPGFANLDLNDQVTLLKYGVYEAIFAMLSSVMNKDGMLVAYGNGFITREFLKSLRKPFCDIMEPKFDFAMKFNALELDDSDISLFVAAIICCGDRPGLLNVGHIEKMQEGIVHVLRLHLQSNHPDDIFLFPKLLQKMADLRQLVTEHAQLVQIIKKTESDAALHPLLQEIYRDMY
Nuclear receptor subfamily 1 group I member 2 (Homo sapiens), sequence (O75469 whole entry, looked up, the tested form may be a part): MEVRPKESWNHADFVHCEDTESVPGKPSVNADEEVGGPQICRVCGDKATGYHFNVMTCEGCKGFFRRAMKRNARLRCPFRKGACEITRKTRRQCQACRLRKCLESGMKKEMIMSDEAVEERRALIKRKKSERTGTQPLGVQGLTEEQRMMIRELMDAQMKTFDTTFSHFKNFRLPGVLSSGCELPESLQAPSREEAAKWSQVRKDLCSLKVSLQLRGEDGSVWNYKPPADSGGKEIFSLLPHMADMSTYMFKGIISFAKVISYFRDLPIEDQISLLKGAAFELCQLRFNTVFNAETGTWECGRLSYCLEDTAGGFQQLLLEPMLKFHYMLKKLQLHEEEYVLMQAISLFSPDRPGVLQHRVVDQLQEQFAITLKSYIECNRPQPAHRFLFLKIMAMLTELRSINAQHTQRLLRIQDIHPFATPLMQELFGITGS
Cellular tumor antigen p53 (Homo sapiens), sequence (P04637 whole entry, looked up): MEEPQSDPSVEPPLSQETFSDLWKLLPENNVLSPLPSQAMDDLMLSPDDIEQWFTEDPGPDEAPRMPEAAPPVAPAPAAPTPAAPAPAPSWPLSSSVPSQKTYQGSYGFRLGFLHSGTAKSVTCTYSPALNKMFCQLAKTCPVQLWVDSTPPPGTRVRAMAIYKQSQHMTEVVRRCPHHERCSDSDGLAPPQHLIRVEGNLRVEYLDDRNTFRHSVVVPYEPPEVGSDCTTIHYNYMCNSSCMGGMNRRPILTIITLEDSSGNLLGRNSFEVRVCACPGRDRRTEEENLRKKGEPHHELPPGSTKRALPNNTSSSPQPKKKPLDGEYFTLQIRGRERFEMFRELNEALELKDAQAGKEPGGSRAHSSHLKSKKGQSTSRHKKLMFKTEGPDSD
human RAR-related Orphan Receptor gamma (RORg), RORC (gene 6097), sequence (P51449 whole entry, looked up, the tested form may be a part): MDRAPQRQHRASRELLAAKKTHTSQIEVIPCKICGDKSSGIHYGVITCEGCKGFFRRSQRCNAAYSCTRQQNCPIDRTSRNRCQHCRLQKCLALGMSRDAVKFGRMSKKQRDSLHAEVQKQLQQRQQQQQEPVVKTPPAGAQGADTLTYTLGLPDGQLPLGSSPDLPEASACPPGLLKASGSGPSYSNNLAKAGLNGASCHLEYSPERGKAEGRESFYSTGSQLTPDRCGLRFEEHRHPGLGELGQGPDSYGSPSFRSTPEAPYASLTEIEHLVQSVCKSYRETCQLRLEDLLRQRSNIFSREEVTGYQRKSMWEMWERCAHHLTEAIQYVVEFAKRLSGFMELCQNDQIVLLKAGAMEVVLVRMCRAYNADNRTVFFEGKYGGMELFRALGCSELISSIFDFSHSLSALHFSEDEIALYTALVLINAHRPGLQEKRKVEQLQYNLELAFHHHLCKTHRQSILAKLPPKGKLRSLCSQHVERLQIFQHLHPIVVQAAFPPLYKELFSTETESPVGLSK
human RAR-related Orphan Receptor beta (RORb), RORB (gene 6096), sequence (Q92753 whole entry, looked up, the tested form may be a part): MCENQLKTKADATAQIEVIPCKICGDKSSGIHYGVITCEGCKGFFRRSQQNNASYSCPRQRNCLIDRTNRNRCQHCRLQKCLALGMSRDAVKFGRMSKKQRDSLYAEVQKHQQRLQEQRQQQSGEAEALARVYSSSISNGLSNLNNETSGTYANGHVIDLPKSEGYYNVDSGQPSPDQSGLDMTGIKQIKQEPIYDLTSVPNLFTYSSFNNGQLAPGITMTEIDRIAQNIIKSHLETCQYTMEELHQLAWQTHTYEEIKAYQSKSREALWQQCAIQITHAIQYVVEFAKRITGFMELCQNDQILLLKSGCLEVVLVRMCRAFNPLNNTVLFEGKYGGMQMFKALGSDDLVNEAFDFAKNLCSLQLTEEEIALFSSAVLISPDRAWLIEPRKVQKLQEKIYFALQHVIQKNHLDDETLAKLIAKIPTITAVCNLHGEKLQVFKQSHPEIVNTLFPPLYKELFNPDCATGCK
human Retinoic Acid Receptor gamma (RARg), RARG (gene 5916), sequence (P13631 whole entry, looked up, the tested form may be a part): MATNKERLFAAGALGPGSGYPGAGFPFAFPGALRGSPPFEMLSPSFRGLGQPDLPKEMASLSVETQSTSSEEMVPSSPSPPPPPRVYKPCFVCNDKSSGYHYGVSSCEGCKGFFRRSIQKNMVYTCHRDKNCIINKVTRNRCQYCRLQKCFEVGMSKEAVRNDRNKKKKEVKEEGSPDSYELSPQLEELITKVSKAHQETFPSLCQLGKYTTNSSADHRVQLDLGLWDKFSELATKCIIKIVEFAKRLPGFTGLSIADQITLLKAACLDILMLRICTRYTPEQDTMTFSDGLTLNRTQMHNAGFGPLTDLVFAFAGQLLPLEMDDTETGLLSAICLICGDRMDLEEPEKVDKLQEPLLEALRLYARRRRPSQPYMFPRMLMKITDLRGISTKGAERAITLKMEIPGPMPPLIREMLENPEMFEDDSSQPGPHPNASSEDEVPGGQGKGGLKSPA

O=C(O)C(=O)O
inactive: [1] | [2] | [3] | [4] | [5] | [6] | [7] | [8]

CCCCc1oc2ccccc2c1C(=O)c1cc(I)c(OCCN(CC)CC)c(I)c1
active: [3] 27.3 µM | [9] 6.63 µM | [10] 22.6 µM | [11] 19.6 µM | [13] 23.3 µM | [14] 5.66 µM
inactive: [4] | [12] | [15] | [7] | [16]

Cc1ccccc1OCC(=O)O
inactive: [3] | [12] | [6] | [17]

Cc1cncc(C)c1
inactive: [1] | [3] | [4] | [5] | [12] | [15] | [7]

CCCCCCCCCCCCOS(=O)(=O)O
inactive: [18] | [9] | [10] | [11] | [13] | [14]

Cc1ccc(S(=O)(=O)O)cc1
inactive: [2] | [3] | [4] | [5] | [6] | [19] | [7] | [8]

O=C(CCCN1CCC(O)(c2ccc(Cl)cc2)CC1)c1ccc(F)cc1
active: [3] 47.9 µM | [4] 46.2 µM | [18] 15.6 µM | [9] 20 µM | [14] 7.3 µM
inactive: [10] | [11] | [5] | [13]

CCOC(=O)c1nc(C(Cl)(Cl)Cl)n(-c2ccc(Cl)cc2Cl)n1
active: [2] 26.8 µM | [15] 40.4 µM | [7] 7.68 µM
inactive: [1] | [3]

CC(C)(O)C(=O)c1ccccc1
active: [7] 30 µM
inactive: [1] | [2] | [3] | [4] | [5] | [12] | [6] | [19] | [17]

CCC1CO1 (centres undefined)
inactive: [1] | [2] | [3] | [4] | [5] | [12] | [19] | [7] | [8] | [17]

C=CC(F)(F)C(F)(F)C(F)(F)C(F)(F)F
inactive: [1] | [2] | [4] | [5] | [15] | [7]

Oc1ccc(Cc2ccccc2O)cc1
active: [11] 0.149 µM | [14] 15.9 µM
inactive: [3] | [4] | [9] | [10] | [11] | [5] | [12] | [13] | [14] | [15] | [7]

Cc1cc(=O)oc2cc(O)ccc12
inactive: [1] | [2] | [3] | [4] | [12] | [15] | [7] | [8]
active: [7] 12 µM

CC(C)(C)c1ccc(CCC=O)cc1
inactive: [1] | [3] | [15] | [17]
active: [2] 130 µM | [4] 182 µM | [7] 29.3 µM

Clc1ccc(Nc2nnc(Cc3ccncc3)c3ccccc23)cc1
inactive: [1] | [4] | [9] | [10] | [11] | [12] | [13] | [14] | [16]
active: [2] 18.7 µM | [15] 26.9 µM | [7] 3.3 µM
